We go through 65 molecules from PubChem BioAssay AID651965 (National Center for Advancing Translational Sciences (NCATS), 2013).

The whole screen tested about 340,000 compounds, of which about 6,400 (1.9%) were called active. About 4% were inconclusive and are not listed. The sample holds actives, similar compounds and a random draw of the others, so the mix is not that of the screen. Values without a mark were called inactive. The call rests on the fitted dose curve; in most records, active means well fitted falling curve with a large enough effect; inconclusive means small, poorly fitted or top-dose-only effect; inactive means no such curve, though single readings can be large or run the other way.
Potency means the concentration at half of the fitted maximal effect.

The test addresses ATP-dependent Clp protease proteolytic subunit (Bacillus subtilis (strain 168)) (UniProt P80244). The test is described as follows: qHTS Assay for Activators of ClpP. Further: the source files actives as falling curves though it sought activators and does not explain the sign; nearly all actives have a fitted effect of over 65% in size. As to conditions: purified B. subtilis ClpP, FRET peptide cleavage, 20 min; series mostly up to 57.5 µM; activity change, negative = active: at the top concentration. The method, boiled down:
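ClpP 10 microg/mL final, pH 8 Tris/KCl buffer with BSA, glycerol, Tween-20; compound pinned in; FRET-FV substrate; RT 20 min; Ex320/Em430; ΔFRET vs ADEP 5.8 microM, DMSO, no enzyme.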
(In general: Quantitative high-throughput screening tests each substance at several concentrations.)
In the case of `O=C(Nc1ccccc1C(F)(F)F)c1nc(S(=O)(=O)Cc2ccccc2F)ncc1Cl`, the “activity change, negative = active” value is 5.4%.

In the case of `CCc1cccc(CC)c1NC(=S)Nc1ccc2cn[nH]c2c1`, the “activity change, negative = active” value is -18.4%. On the same count and under the same terms, under `OC(CBr)C[n+]1cccc2cc(Br)ccc21` (stereo not given) stands -16.9%; under `CCOC(=O)c1c(NC(=O)c2cc(-c3ccc(Cl)cc3)on2)sc2c1CCCC2`, 0.147%. `CC1(C(=O)NS(=O)(=O)C2CC2)CCCN(C(=O)CSc2ccccc2)C1` (stereo not given): the “activity change, negative = active” value is 1.92%. The same measure, in the same setting: in the case of `CC(C)c1cccc(-c2csc(C(O)c3ccccc3)n2)c1` (stereo not given) it was -2.46%.

As for `CCOc1ccc2[nH]c(=S)sc2c1`, the “activity change, negative = active” value is 0.413%. Same read-out and setting: under `CN1CCN(C(=O)c2ccc(NC(=O)c3ccc(Br)o3)cc2)CC1` stands 1.14%. The same measure, in the same setting: in the case of `CCOC(=O)[C@]12CCCC=C1N(CCC1=CCCCC1)C(=O)[C@H](CC(=O)NCCCOC)C2` it was 1.11%; in that of `CC1(C(=O)NS(=O)(=O)c2cccc(F)c2)CCN1C(=O)c1cccc2ccccc12` (stereo not given), -1.17%. With `Cc1ccc(C(=O)OC(C)CN2CCOCC2)cc1` (stereo not given), the Potency is 39.8 µM (active).

With `COc1cccc2[nH]c(C(=O)NCCc3ccccc3)cc12`, the “activity change, negative = active” value was 4.06%. Still for that read-out and setting: under `CCC(C)N(c1ccc(/C=C/c2ccnc3ccccc23)cc1)C(C)CC` (stereo not given) stands -0.824%.

Turning to `O=C(COC(=O)c1ncc(Cl)c(Cl)c1Cl)NCc1ccccc1`, the “activity change, negative = active” value was -0.246%. The same measure, in the same setting: in the case of `NC(=O)c1c(Nc2nc3c(F)cccc3s2)sc2c1CCCC2` it was -15.4%. Turning to `NC(=O)CSC1=Nc2ccccc2C2=NC(CCC(=O)NCc3ccc(F)cc3)C(=O)N12` (stereo not given), the Potency was 28.2 µM (active). In the case of `COc1ccc(-c2cn3c(n2)sc2cc(C(=O)Nc4ccc(F)cc4)ccc23)cc1`, the “activity change, negative = active” value is -23.9%. Same read-out and setting: in the case of `CCN(CC)C(=O)C1=C(C)N(Cc2ccc(OC)cc2)C(=O)C(CC(=O)NCc2ccco2)C1` (stereo not given) it was -2.92%. Same read-out and setting: in the case of `COC(=O)c1c(NC(=O)CSc2nncs2)sc2c1CCCCC2` it was -0.465%. Still for that read-out and setting: in the case of `COC(=O)c1ccc2nc(C3CCCCC3)c(Cc3cccc(F)c3)n2c1` it was -13.5%; in that of `CCC1(CC)Cc2ccccc2-c2nc3ccccc3c(=O)n21`, -1.31%; in that of `COc1ccc(Nc2cc(C(=O)NCCCN(C)c3ccccc3)c3ccccc3n2)c(OC)c1`, -0.556%. For `O=C(COC(=O)c1ccccc1OCCOc1ccccc1)Nc1cccc(Br)c1`, the “activity change, negative = active” value was 0.0233%. In the case of `O=C(CN1C(=O)c2cccc3cccc(c23)C1=O)N1CCCCC1`, the Potency was 14.1 µM (active).

In the case of `CCOC(=O)C(=O)C1C(=O)Nc2ccccc21` (stereo not given), the “activity change, negative = active” value was -7.79%. On the same count and under the same terms, in the case of `CCCCc1c(-c2ccc(Cl)cc2)ncn1CCc1ccccc1OC` it was -1.38%; in that of `Cc1ccc(NC(=S)N(CCN(C)C)Cc2cccs2)cc1C`, 0.917%.

For the molecule `Cc1ccc(CSc2nc3cccnc3n2Cc2ccc(C(=O)NC3CC3)cc2)cc1`, the “activity change, negative = active” value was -21.3%. On the same count and under the same terms, under `Cc1ccc(S(=O)(=O)N2CCC(C)CC2)cc1C(=O)NCc1ccccn1` stands 0.42%; under `COC(=O)[C@@]12C[C@@H](CC(=O)NCc3cccc(C(F)(F)F)c3)C(=O)N(Cc3ccco3)C1=CCC(C)(C)C2`, 1.62%.

Regarding `COc1ccc2oc(=O)c(C(=O)N3CCCc4ccccc43)cc2c1`, the “activity change, negative = active” value was -1.32%. Still for that read-out and setting: in the case of `CCCCCNC(=O)C1C(=O)Nc2ccccc2C(=O)N1C(C)(C)C` (stereo not given) it was -9.04%; in that of `Cc1ccc(-c2cnc(C(O)c3cc(Cl)cc(Cl)c3)[nH]2)cc1` (stereo not given), 1.37%.

In the case of `CCOC(=O)c1cc2cc(C)ccc2[nH]1`, the Potency was 14.1 µM (active). The same measure, in the same setting: in the case of `COc1ccc(/C=N/NC(=O)c2ccc(Cl)cc2)cc1COC(C)=O` it was 25.1 µM (active).

With `CN(C(=O)COC(=O)Cc1ccccc1[N+](=O)[O-])C1CCS(=O)(=O)C1` (stereo not given), the “activity change, negative = active” value is -1.32%. For the molecule `CCN(CC)S(=O)(=O)c1ccc(NC(=O)CN(c2cccc(F)c2)S(C)(=O)=O)cc1`, the “activity change, negative = active” value was -3.47%. On the same count and under the same terms, in the case of `Cc1ccc(Cn2c(C)c3cnn(CC(=O)NCCN4CCOCC4)c(=O)c3c2C)cc1` it was -20.6%; in that of `C=CCOc1ccc(/C=C/C(=O)OCC(=O)NCC2CCCO2)cc1` (stereo not given), 3.23%. Same read-out and setting: in the case of `CCn1c(=O)c2cc(C(=O)Nc3cccc(C(C)=O)c3)sc2c2ccccc21` it was -5.57%. In the case of `CCOc1ccc(-c2nnc(-c3ccco3)o2)cc1`, the Potency is 8.91 µM (active). As to `CC(C)c1cc(C(N)=O)c(NC(=O)c2cccc(COc3ccc(Br)cc3)c2)s1`, the Potency is 25.1 µM (active). For `CCCNC(=O)C1(C)CCCN(C(=O)c2cccc(OC(C)=O)c2C)C1` (stereo not given), the “activity change, negative = active” value was -0.0684%. On the same count and under the same terms, under `COc1ccc2sc(-c3ccccc3OC)c(-c3ccc(OCCN4CCCC4)cc3)c2c1` stands -7.61%. `CN1CCc2c(sc3c2c(NCc2ccco2)nc2nnnn23)C1`: the Potency is 17.8 µM (active). As for `Cc1ccc(-c2cnc(NC(=O)CCC(=O)N(C)Cc3ccccc3)n2C)cc1`, the “activity change, negative = active” value was -6.71%. Same read-out and setting: under `Cc1ccc(C(O)c2ncc(-c3ccccc3F)[nH]2)cc1F` (stereo not given) stands 0.929%. Same read-out and setting: under `CCOC(=O)C1=CCC(c2ccc(F)cc2)N(S(=O)(=O)c2ccc(C)cc2)C1` (stereo not given) stands -0.256%; under `CC(C)OC(=O)C(C#N)c1nc2ccccc2nc1N1CCN(Cc2ccccc2)CC1` (stereo not given), -3.63%. As to `O=S(=O)(NCCc1ccc(Cl)cc1)c1cccs1`, the “activity change, negative = active” value is 1.05%. Take `CCOc1n[nH]c(-c2ccccc2)n1`: the “activity change, negative = active” value is -0.612%.

Turning to `O=C(O)c1ccc(Cn2c(SCc3ccc(F)cc3)nc3ccncc32)cc1`, the “activity change, negative = active” value is -6.24%.

As to `COc1ccc(CCNC(=O)c2ccc3c(c2)nc(C)n3-c2ccc(Br)cc2)cc1OC`, the “activity change, negative = active” value is -1.76%. Same read-out and setting: under `C=Cc1ccc(C(=O)N2CCCC(CCC(=O)N3CCN(c4ccccn4)CC3)C2)cc1` (stereo not given) stands -5.05%; under `O=C(CCN1C(=O)c2ccccc2C1=O)NCCN1CCOCC1`, -4.16%. Take `Cc1cccc(-n2c(N)c(C(=O)N3CCN(C)CC3)sc2=S)c1`: the Potency was 17.8 µM (active).

For `COC(=O)Cc1cc(=O)oc2c(C)c(O)ccc12`, the Potency is 15.8 µM (active). `COc1ccccc1CNc1nc(Nc2ccccc2Cl)c2sccc2n1`: the “activity change, negative = active” value was -20.5%. As for `CCc1ccc(C2C(C(=O)Nc3ccccc3)=C(C)Nc3c(C(=O)Nc4ccc(C)cc4)cnn32)cc1` (stereo not given), the Potency is 31.6 µM (active). With `CCOC(=O)c1ccc(COC(=O)c2cc(=O)[nH]c3ccccc23)o1`, the Potency was 15.8 µM (active). As to `COc1ccc(-c2csc(NC(=O)c3ccc(N4C(=O)CCC4=O)cc3)n2)cc1OC`, the Potency is 14.1 µM (active). Same read-out and setting: under `Cc1cc(OCC(=O)Nc2nccs2)c2c(C)c(C)c(=O)oc2c1` stands 31.6 µM (active).

Turning to `CCOC(=O)C1=CC[C@@H](c2ccccc2)N(S(=O)(=O)c2ccc(C)cc2)[C@H]1c1cccc(OC)c1`, the “activity change, negative = active” value was -0.37%. Consider `Cc1cccc(NC(=O)COC(=O)c2ccccc2OCc2cccc(Br)c2)c1`, for which the “activity change, negative = active” value is -7.45%. On the same count and under the same terms, under `Cc1ccc(S(=O)(=O)N2[C@@H](Cc3ccccc3)CO[C@H]2CC(=O)OCc2ccccc2)cc1` stands -0.866%.
